# Source: PubChem BioAssay (Tox21)
# Where “and” joins values, the source holds several entries; their conditions need not be identical. Identical values can stand only once. Inconclusive results are not listed. A call without a number means that no potency is given here. Some structures have more than one record in an assay (separate samples or runs), and their calls can disagree. Calls of active or inactive are those of the source. Unless noted, the call rests on the fitted dose curve; in most records, active means well fitted curve in the direction sought with a large enough effect in the repeat runs; inconclusive means weak or mixed curves; inactive means no such curve, though single readings can be large; an effect the other way counts as inactive or inconclusive.
# Tests used:
# [1] = qHTS assay to identify small molecule antagonists of the glucocorticoid receptor (GR) signaling pathway - cell viability counter screen (AID 720693); further: nearly all actives have a fitted effect of over 55% in size
# [2] = qHTS assay for identifying genotoxic compounds that show differential cytotoxicity against isogenic chicken DT40 cell lines with known DNA damage response pathways - Rev3 mutant cell line (AID 743014); further: nearly all actives have a fitted effect of over 55% in size; further: potency means the concentration at half of the fitted maximal effect
# [3] = qHTS assay for identifying genotoxic compounds that show differential cytotoxicity against isogenic chicken DT40 cell lines with known DNA damage response pathways - Rad54/Ku70 mutant cell line (AID 743015); further: nearly all actives have a fitted effect of over 60% in size; further: potency means the concentration at half of the fitted maximal effect
# [4] = qHTS assay to identify small molecule antagonists of the androgen receptor (AR) signaling pathway - cell viability counter screen (AID 743033; further: nearly all actives have a fitted effect of over 45% in size; further: potency means the concentration at half of the fitted maximal effect)
# [5] = qHTS assay to identify small molecule antagonists of the androgen receptor (AR) signaling pathway using the MDA cell line - cell viability counter screen (AID 743041; further: nearly all actives have a fitted effect of over 45% in size; further: potency means the concentration at half of the fitted maximal effect)
# Method in brief: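 Using the breast carcinoma line MDA-kb2 AR-luc, test chemicals were co-incubated with R1881 for 16 h; CellTiter-Fluor reagent, added at 15.5 h, provided a fluorescence measure of live cells.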
# [6] = molecular target: Androgen receptor (Homo sapiens) (UniProt P10275); assay: qHTS assay to identify small molecule antagonists of the androgen receptor (AR) signaling pathway (AID 743035; active means well fitted inhibition curve with a large enough effect in the signal ratio in the repeat runs, not every such curve was filed as active; the % refers to the signal ratio)
# Method in brief: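 Quantitative HTS of the Tox21 10K library used HEK293 AR-UAS-bla cells stimulated with R1881 alongside compound for 16 h at 37C, followed by beta-lactamase FRET detection (LiveBLAzer B/G, 2 h, RT).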
# [7] = molecular target: Androgen receptor (Homo sapiens) (UniProt P10275); assay: qHTS assay to identify small molecule agonists of the androgen receptor (AR) signaling pathway (AID 743036; active means well fitted activation curve with a large enough effect in the signal ratio in the repeat runs, with a control signal flat, not every such curve was filed as active; the % refers to the signal ratio)
# Method in brief: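 Activation was read as beta-lactamase FRET signal from LiveBLAzer B/G substrate, added for 2 h at room temperature. Before that, GeneBLAzer AR-UAS-bla GripTite (HEK293) cells had 16 h compound exposure at 37C.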
# [8] = molecular target: Androgen receptor (Homo sapiens) (UniProt P10275); assay: qHTS assay to identify small molecule agonists of the androgen receptor (AR) signaling pathway using the MDA cell line (AID 743040; further: nearly all actives have a fitted effect of over 20% in size)
# Method in brief: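 Stable MMTV-luciferase reporter in MDA-kb2 cells; note the promoter carries GR as well as AR response elements. 16 h compound treatment, 37C, 0% CO2; ONE-Glo luminescence endpoint.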
# [9] = molecular target: Androgen receptor (Homo sapiens) (UniProt P10275); assay: qHTS assay to identify small molecule antagonists of the androgen receptor (AR) signaling pathway using the MDA cell line (AID 743042; further: nearly all actives have a fitted effect of over 55% in size)
# Method in brief: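 Antagonist mode: compounds plus R1881 agonist added to MDA-kb2 AR-luc cells, incubated 16 h at 37C. Luciferase reporter luminescence quantified, with multiplexed CellTiter-Fluor readout for cell viability.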
# [10] = qHTS assay for identifying genotoxic compounds that show differential cytotoxicity against isogenic chicken DT40 cell lines with known DNA damage response pathways - wild type cell line (AID 743012); further: nearly all actives have a fitted effect of over 60% in size; further: potency means the concentration at half of the fitted maximal effect
# Method in brief: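 Luminescent ATP viability signal (CellTiter-Glo, 30 min RT) recorded after wild type DT40 cells were incubated with compounds for 40 h at 37 C/5% CO2.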
# Sequence of Androgen receptor (Homo sapiens) (P10275 whole entry, looked up): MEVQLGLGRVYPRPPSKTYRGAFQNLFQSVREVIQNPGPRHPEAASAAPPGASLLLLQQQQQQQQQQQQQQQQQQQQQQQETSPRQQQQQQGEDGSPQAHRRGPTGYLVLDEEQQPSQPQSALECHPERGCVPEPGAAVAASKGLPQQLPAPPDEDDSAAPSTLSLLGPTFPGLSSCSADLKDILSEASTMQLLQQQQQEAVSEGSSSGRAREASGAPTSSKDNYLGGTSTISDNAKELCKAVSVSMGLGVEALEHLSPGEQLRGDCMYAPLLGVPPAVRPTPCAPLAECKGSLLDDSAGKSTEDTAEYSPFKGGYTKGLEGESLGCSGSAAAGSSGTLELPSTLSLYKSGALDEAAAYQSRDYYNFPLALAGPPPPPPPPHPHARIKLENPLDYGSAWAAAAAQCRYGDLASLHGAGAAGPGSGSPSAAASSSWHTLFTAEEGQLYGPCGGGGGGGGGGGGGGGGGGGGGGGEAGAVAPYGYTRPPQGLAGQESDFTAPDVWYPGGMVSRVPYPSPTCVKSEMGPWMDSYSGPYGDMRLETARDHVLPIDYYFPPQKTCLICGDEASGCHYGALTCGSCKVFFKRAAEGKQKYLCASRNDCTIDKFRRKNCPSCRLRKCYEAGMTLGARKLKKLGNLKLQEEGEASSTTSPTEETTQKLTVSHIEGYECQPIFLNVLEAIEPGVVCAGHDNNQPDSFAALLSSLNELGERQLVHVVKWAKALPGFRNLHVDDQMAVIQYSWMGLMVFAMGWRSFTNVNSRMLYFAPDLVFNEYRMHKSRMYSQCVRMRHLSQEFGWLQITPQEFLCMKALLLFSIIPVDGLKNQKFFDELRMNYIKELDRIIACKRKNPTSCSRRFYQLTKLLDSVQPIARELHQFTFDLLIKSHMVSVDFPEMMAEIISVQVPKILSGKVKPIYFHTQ
smiles,measurement,setting,value
CC(C)CNCC(C)C,outcome,[1],inactive
same,Potency,[2],inactive
same,Potency,[3],inactive
same,Potency,[4],inactive
same,Potency,[5],inactive
CO[C@]12C[C@@H](COC(=O)c3cncc(Br)c3)CN(C)[C@@H]1Cc1cn(C)c3cccc2c13,outcome,[1],inactive
same,Potency,[2],10.6 µM (active)
same,outcome,[6],inactive
same,outcome,[7],inactive
same,Potency,[8],inactive
same,Potency,[5],inactive
same,Potency,[9],inactive
CN1C(=O)N(C)C(O)C1O (stereo not drawn),outcome,[1],inactive
same,Potency,[2],inactive
same,Potency,[4],inactive
same,Potency,[5],inactive
COC(=O)C1=C(C)NC(C)=C(C(=O)OC)C1c1ccccc1[N+](=O)[O-],outcome,[1],inactive
same,Potency,[4],inactive and 49 µM (active)
same,Potency,[5],inactive
CCOC(=O)c1c(C)n(C)c2ccc(O)cc12,outcome,[1],inactive
same,Potency,[3],inactive
same,Potency,[4],inactive
same,Potency,[8],inactive
same,Potency,[5],inactive
same,Potency,[9],inactive
CC(C)(C)c1nnc(NS(=O)(=O)c2ccccc2)s1,outcome,[1],inactive
same,Potency,[2],inactive
same,Potency,[3],inactive
same,Potency,[4],inactive
same,Potency,[5],inactive
NS(=O)(=O)c1cc(C(=O)O)cc(N2CCCC2)c1Oc1ccccc1,outcome,[1],inactive
same,Potency,[2],inactive
same,Potency,[4],inactive
same,Potency,[5],inactive
OC1CCCCC1c1ccccc1 (stereo not drawn),Potency,[10],inactive
same,Potency,[2],inactive
same,Potency,[3],inactive
same,Potency,[4],inactive
same,outcome,[7],inactive
same,Potency,[8],inactive
same,Potency,[5],inactive
same,Potency,[9],inactive
O=C(CCCN1CCN(c2ccccn2)CC1)c1ccc(F)cc1,outcome,[1],inactive
same,Potency,[4],inactive
same,Potency,[5],inactive
Cc1c(NC(C)C)c(=O)n(-c2ccccc2)n1C,outcome,[1],inactive
same,Potency,[4],inactive
same,Potency,[5],inactive
CO[Si](CCCOCC1CO1)(OC)OC (stereo not drawn),outcome,[1],inactive
same,Potency,[2],38.6 µM (active)
same,Potency,[4],inactive
same,Potency,[5],inactive
O=C1CCCC(=O)C1,outcome,[1],inactive
same,Potency,[2],inactive
same,Potency,[3],inactive
same,Potency,[4],inactive
same,Potency,[5],inactive
COc1ccccc1OCC(O)CN1CCN(CC(=O)Nc2c(C)cccc2C)CC1 (stereo not drawn),outcome,[1],inactive
same,Potency,[2],inactive
same,Potency,[3],inactive
same,Potency,[4],inactive
same,Potency,[5],inactive
N[C@H]1CN(c2c(F)cc3c(=O)c(C(=O)O)cn(C4C[C@H]4F)c3c2Cl)CC12CC2 (stereo partly drawn),outcome,[1],inactive
same,Potency,[2],inactive
same,Potency,[3],inactive
same,Potency,[4],inactive
same,Potency,[5],inactive
CC/C=C\CC/C=C/CO,outcome,[1],inactive
same,Potency,[2],inactive
same,Potency,[3],inactive
same,Potency,[4],inactive
same,Potency,[5],inactive
Nc1c[n+](N2CCOCC2)no1,outcome,[1],inactive
same,Potency,[2],inactive
same,Potency,[3],inactive
same,Potency,[4],inactive
same,Potency,[5],inactive
CN(C)CCCN1c2ccccc2CCc2ccc(Cl)cc21,Potency,[10],7.5 µM (active) and 6.11 µM (active)
same,Potency,[2],7.5 µM (active) and 6.86 µM (active)
same,Potency,[3],9.44 µM (active) and 7.7 µM (active)
same,Potency,[4],24.5 µM (active)
same,Potency,[5],48.6 µM (active)
CCCCCCCCCCCCCC=O,"viability change, negative = cytotoxic",[1],-0.799% [at 7.04 µM] (inactive)
same,"activity change, negative = cytotoxicity",[3],-24.1% [at 8.55 µM] (inactive)
same,"activity change, negative = cytotoxicity",[4],5.83% [at 7.04 µM] (inactive)
same,"viability change, negative = cytotoxic",[5],-4.68% [at 8.47 µM] (inactive)
CC(=O)OC/C=C(\C)CC/C=C(\C)CCC=C(C)C,outcome,[1],inactive
same,Potency,[2],61.1 µM (active)
same,Potency,[4],inactive
same,Potency,[5],inactive
CCCCCSCCCCC,outcome,[1],inactive
same,Potency,[2],61.1 µM (active)
same,Potency,[4],inactive
same,Potency,[5],inactive
NS(=O)(=O)c1cc2c(cc1Cl)NC(C1CC3C=CC1C3)NS2(=O)=O (stereo not drawn),outcome,[6],inactive
same,outcome,[7],inactive
FC1(F)C(F)(F)C(F)(F)C2(F)C(F)(F)C(F)(F)C(F)(F)C(F)(F)C2(F)C1(F)F (stereo not drawn),outcome,[6],inactive
same,outcome,[7],inactive
